The text below walks through data of PubChem BioAssay (NCATS).

Where “and” joins values, the source holds several entries; their conditions need not be identical. Identical values can stand only once. Results filed as inconclusive are left out. Calls of active or inactive are those of the source. Unless noted, calls follow the shape of the dose curve; as a rule, active = well fitted curve in the direction sought with a large enough effect; inconclusive = small, poorly fitted or top-dose-only effect, or another doubt; inactive = no such curve, though single readings can be large; an effect the other way counts as inactive or inconclusive.

Test [1] is described as follows: Validation of Assay for Modulators of Lamin A Splicing (AID 1459; active = well fitted curve in the direction sought with a large enough effect in the signal ratio; the % refers to the signal ratio;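 also: cells exposed to compound for two days before reading; 0% is about no effect; ratio rise marks activators and ratio drop marks inhibitors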). A digest of the protocol: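 Readout: ratio of GFP (500-530 nm) to RFP (575-640 nm) total object intensity by 488 nm laser-scanning cytometry after 48 hrs. Cells were HeLa S3 clones carrying lamin A-EGFP minigene plus DsRed2 viability reporter; vehicle 0.5% DMSO final.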
Test [2] is described as follows: qHTS Assay for Lipid Storage Modulators (AID 1519; calls by dose curve; as to activity change, negative = inhibition: % is scaled to controls: 0 for no effect and ±100 for the full control effect). Conditions: Drosophila S3 cells, BODIPY lipid droplet/cell ratio, laser cytometry, cells loaded with oleic acid; for activity change, negative = inhibition: at 57.5 µM (top of the series). The method, boiled down:
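Cells seeded at 5,000 per well were treated with compounds over a concentration series and loaded with oleic acid (400 uM, as added). Lipid droplet fluorescence (488 nm excitation, 500-530 nm channel) was read by laser-scanning cytometry and normalized to 20 uM Triacsin C.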
A general note: In qHTS, concentration-response curves come from the screen itself.

In test [3] the target is ATP-dependent DNA helicase Q1 (Homo sapiens) (UniProt P46063). In words: qHTS Validation Assay for Inhibitors of RecQ-Like Dna Helicase 1 (RECQ1) (AID 2353).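 Also: plate controls were DMSO vehicle for no effect and enzyme-free control for full effect.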 A digest of the protocol: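 50 nM RECQ1T1 preincubated 15 min with compound in Tris pH 8.0 buffer with MgCl2, DTT, Tween-20 and 2.5 ug/ml poly(dI-dC); started with 200 nM TAMRA/BHQ-2 forked duplex and 2 mM ATP. Unwinding read as fluorescence (525/598 nm), two reads 2 h apart.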

Test [4] addresses Galactokinase (Homo sapiens) (UniProt P51570). In words: qHTS Validation Assay for Inhibitors of Human Galactokinase (GALK) (AID 493189). Also: 0% is about no effect. The method, boiled down: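 Luminescence from leftover ATP (Kinase-Glo Plus, 10 min) served as read-out after a 1 h room-temperature reaction of 5 nM GALK, 100 uM galactose and 35 uM ATP at pH8.0.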
[5] abbreviates: measured here: cell count channel max response.
Where [6] appears, read: measured here: lipid channel max response.

Galactokinase (Homo sapiens), sequence (P51570 whole entry, looked up): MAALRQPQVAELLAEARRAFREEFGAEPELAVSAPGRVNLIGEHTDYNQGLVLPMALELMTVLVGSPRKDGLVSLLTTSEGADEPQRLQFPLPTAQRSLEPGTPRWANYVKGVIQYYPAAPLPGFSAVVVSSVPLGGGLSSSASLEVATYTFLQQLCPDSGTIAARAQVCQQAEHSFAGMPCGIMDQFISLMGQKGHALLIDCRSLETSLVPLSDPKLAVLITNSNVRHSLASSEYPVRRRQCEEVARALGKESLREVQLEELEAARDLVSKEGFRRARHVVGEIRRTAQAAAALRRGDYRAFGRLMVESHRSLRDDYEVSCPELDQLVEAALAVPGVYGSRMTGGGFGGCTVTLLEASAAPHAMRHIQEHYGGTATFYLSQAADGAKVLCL
ATP-dependent DNA helicase Q1 (Homo sapiens), sequence (P46063 whole entry, looked up): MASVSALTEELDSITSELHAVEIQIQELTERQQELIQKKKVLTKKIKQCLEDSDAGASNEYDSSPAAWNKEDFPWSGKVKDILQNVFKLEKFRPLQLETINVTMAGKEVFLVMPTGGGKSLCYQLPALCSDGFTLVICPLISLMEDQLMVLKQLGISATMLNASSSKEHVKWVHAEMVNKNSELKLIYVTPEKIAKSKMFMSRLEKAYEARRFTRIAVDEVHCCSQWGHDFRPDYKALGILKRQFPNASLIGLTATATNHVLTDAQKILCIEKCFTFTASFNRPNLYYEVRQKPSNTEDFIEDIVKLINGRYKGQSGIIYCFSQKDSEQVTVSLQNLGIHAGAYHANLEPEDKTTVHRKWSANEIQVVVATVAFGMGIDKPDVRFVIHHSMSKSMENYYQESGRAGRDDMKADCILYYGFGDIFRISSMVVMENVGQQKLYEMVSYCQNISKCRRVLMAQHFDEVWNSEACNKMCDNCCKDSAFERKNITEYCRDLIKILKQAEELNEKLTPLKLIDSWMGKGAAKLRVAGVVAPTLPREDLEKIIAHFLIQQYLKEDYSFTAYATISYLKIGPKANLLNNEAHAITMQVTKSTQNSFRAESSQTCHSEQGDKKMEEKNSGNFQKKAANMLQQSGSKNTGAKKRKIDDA

As to `CCCN1CCC[C@@H]2Cc3n[nH]cc3C[C@H]21`, the compound was called inactive in test [1], in test [3] and in test [4]. Further, the activity change, negative = inhibition in test [2] is 3.49% (inactive). The max response in test [2] (setting [5]) was found to be 9.58%; in test [2] (setting [6]), 14.1%.
`CCNC(=O)[C@H]1O[C@@H](n2cnc3c(N)ncnc32)[C@H](O)[C@H]1O`: the outcome in test [1], in test [3] and in test [4] was inactive.
In the case of `CCCC[N+]1(C)C2CC(OC(=O)C(CO)c3ccccc3)CC1C1OC12` (centres undefined), the compound was classed as inactive in test [1], in test [3] and in test [4]. Besides, the activity change, negative = inhibition in test [2] was -1.49% (inactive). Further, the max response is 13.3% in test [2] (setting [5]) and 13.7% in test [2] (setting [6]).
Consider `COc1ccc2c3c1O[C@H]1C(=O)CC[C@@]4(O)C(C2)N(CC2CC2)CCC314` (some centres undefined), for which the call in test [1], in test [3] and in test [4] was inactive.
Turning to `CCC(CO)NC(=O)[C@@H]1C=C2c3cccc4[nH]cc(c34)C[C@H]2N(C)C1` (some centres undefined), the call in test [1], in test [3] and in test [4] was inactive. In addition, in test [2], the activity change, negative = inhibition is 0.713% (inactive). Besides, the results for the max response in test [2] (setting [5]) and in test [2] (setting [6]) were -10.2% and -11.2%, respectively.
Consider `CCN(CC)C(=O)N[C@@H]1C[C@@H]2c3cccc4[nH]cc(c34)C[C@H]2N(C)C1`, for which the outcome in test [1], in test [3] and in test [4] was inactive. Further, the activity change, negative = inhibition in test [2] is -3.98% (inactive). For the same compound, the results for the max response in test [2] (setting [5]) and in test [2] (setting [6]) were 28.2% and 24%, respectively.
`C[C@]12CC[C@H]3[C@@H](CCC4C[C@H](O)CC[C@@]43C)[C@@H]1CC[C@@H]2O` (some centres undefined): the outcome in test [1], in test [3] and in test [4] was inactive.
In the case of `COc1ccc2c(c1O)-c1cccc3c1C(C2)N(C)CC3` (centres undefined), the compound was classed as inactive in test [1], in test [3] and in test [4].
Turning to `COc1cc(C[C@@H](C)N)c(OC)cc1I`, the outcome in test [1], in test [3] and in test [4] was inactive.
Regarding `NC(Cn1ccc(=O)[nH]c1=O)C(=O)O` (centres undefined), the compound was classed as inactive in test [1], in test [3] and in test [4]. For the same compound, in test [2], the activity change, negative = inhibition is -1.49% (inactive). The max response in test [2] (setting [5]) is -18.2%; in test [2] (setting [6]), -23.6%.
As to `COC(=O)C(N)CCCN=C(N)N[N+](=O)[O-]` (centres undefined), the compound was classed as inactive in test [1], in test [3] and in test [4].
As for `C=CCN1CC[C@@]2(C)c3cc(O)ccc3CC1[C@@H]2C`, the compound was called inactive in test [1], in test [3] and in test [4]. In addition, the activity change, negative = inhibition in test [2] is -0.315% (inactive). The max response in test [2] (setting [5]) is 26.7%; in test [2] (setting [6]), 28.1%.
For the compound `CCN1C[C@]2(C)CC[C@H](O)[C@@]34[C@@H]5C[C@@H]6[C@@H](OC)C[C@@](O)(C5[C@H]6O)[C@@H](C[C@@H]23)[C@@H]14`, the result in test [1], in test [3] and in test [4] was inactive. For the same compound, the activity change, negative = inhibition in test [2] is 1.56% (inactive). Moreover, the max response was -17.1% in test [2] (setting [5]) and -16.8% in test [2] (setting [6]).
Consider `Nc1ncnc2c1ncn2[C@@H]1O[C@H](COP(=O)(O)CP(=O)(O)OP(=O)(O)O)[C@H](O)[C@H]1O`, for which the compound was called inactive in test [1], in test [3] and in test [4].
On to `C[N+]1(C)C2CC(OC(=O)C(CO)c3ccccc3)CC1C1OC12` (centres undefined), for which the compound was classed as inactive in test [1], in test [3] and in test [4]. Besides, in test [2], the activity change, negative = inhibition is 0.686% (inactive) and -2.43% (inactive). Also, the max response is 53.9% and -15.4% in test [2] (setting [5]); 52.9% and -17% in test [2] (setting [6]).
On to `CCCN1CCC[C@@H](c2cccc(C#N)c2)C1`, for which the compound was classed as inactive in test [1], in test [3] and in test [4].
Consider `CC12CCC3C(CCC4=C(O)C(=O)CCC43C)C1CCC2=O` (centres undefined), for which the outcome in test [1], in test [3] and in test [4] was inactive.
In the case of `CN1C[C@@H](CS(=O)(=O)N(C)C)C[C@@H]2c3cccc4c3c(cn4C)C[C@H]21`, the compound was called inactive in test [1], in test [3] and in test [4].
In the case of `CCCN1CCCC(c2cccc(O)c2)C1` (centres undefined), the result in test [1], in test [3] and in test [4] was inactive.
Regarding `NCC#Cc1ccccc1`, the compound was classed as inactive in test [1], in test [3] and in test [4]. Further, the activity change, negative = inhibition in test [2] is -4.59% (inactive). Besides, the max response in test [2] (setting [5]) is -80.1%; in test [2] (setting [6]), -81.6%.
Turning to `CCCCN1C2CCC1CC(OC(c1ccc(F)cc1)c1ccc(F)cc1)C2` (centres undefined), the result in test [1], in test [3] and in test [4] was inactive.
For `CCCN(CCC)[C@@H]1CCc2c(F)ccc(O)c2C1`, the compound was classed as inactive in test [1], in test [3] and in test [4].
`CC1Cc2cc3c(cc2C(c2ccc(N)cc2)=NN1)OCO3` (centres undefined): the outcome in test [1], in test [3] and in test [4] was inactive. Further, the activity change, negative = inhibition in test [2] was 1.87% (inactive). The figures for the max response in test [2] (setting [5]) and in test [2] (setting [6]) were 56.1% and 60.1%, respectively.
